From PubChem BioAssay AID1631 (National Center for Advancing Translational Sciences (NCATS), 2009)
Hit rate of the full screen: of about 260,000 compounds, about 890 (0.34%) were called active. Another 1% or so got no clear call; they are omitted. The sample as a whole holds a higher share of actives than the screen did. A number with no mark means an inactive call. The call rests on the fitted dose curve; in most records, active means well fitted activation curve with a large enough effect; inconclusive means small, poorly fitted or top-dose-only effect; inactive means no such curve, though single readings can be large or run the other way.

Molecular target: Pyruvate kinase PKM (Homo sapiens) (UniProt P14618)
Sequence (P14618 whole entry, looked up, canonical isoform): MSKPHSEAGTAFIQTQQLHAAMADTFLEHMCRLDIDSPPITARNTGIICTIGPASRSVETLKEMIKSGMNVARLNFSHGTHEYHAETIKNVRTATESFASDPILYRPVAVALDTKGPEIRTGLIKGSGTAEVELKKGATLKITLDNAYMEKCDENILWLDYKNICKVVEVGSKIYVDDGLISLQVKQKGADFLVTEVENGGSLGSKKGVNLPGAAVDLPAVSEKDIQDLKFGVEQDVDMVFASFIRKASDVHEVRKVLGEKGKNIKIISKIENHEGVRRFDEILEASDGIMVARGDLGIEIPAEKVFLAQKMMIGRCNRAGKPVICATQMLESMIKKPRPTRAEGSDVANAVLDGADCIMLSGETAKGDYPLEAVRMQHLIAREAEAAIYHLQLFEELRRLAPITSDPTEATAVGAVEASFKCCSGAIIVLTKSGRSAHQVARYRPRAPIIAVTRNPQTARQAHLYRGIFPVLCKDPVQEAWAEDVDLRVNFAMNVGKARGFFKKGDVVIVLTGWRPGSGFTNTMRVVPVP
Assay: qHTS Assay for Activators of Human Muscle isoform 2 Pyruvate Kinase; further: nearly all actives have a fitted effect of over 55% in size
Conditions: purified PKM2, Kinase-Glo ATP luminescence; Potency: activation; series mostly up to 57.5 µM; activation: at the top concentration
Description: NIH Chemical Genomics Center [NCGC] Matthew G. Vander Heiden, M.D., Ph.D. [Harvard Medical School, 77 Avenue Louis Pasteur, Boston, MA 02115] MLPCN Grant: 1 R03 MH085679-01 NCGC Assay Overview: Human pyruvate kinase muscle 2 (hPK-M2) enzyme was supplied as a highly purified (>95% pure) preparation from Harvard Medical School and assayed for its ability to generate ATP from ADP using phosphoenolpyruvate (PEP) as a substrate. ATP generation was detected in a coupled reaction by luciferase-mediated luminescence, an ATP-dependent process. […] The enzyme was assayed at an intermediate level of activity to screen for both inhibitors and activators.
NCGC Assay Protocol Summary: Three uL of substrate mix (at r.t.) in assay buffer (50 mM Imidazole pH7.2, 50 mM KCl, 7 mM MgCl2, 0.01% Tween 20, 0.05% BSA) was dispensed into white solid bottom 1,536 well microtiter plates so that the final concentrations of substrates in the assay were 0.1 mM ADP and 0.5 mM PEP. 23 nL of compound were delivered by a pin tool and 1 uL of enzyme mix in assay buffer (4 degree Celsius) was added. Plates were incubated at room temperature for 1 hour. Two uL of detection mix (Kinase-Glo, Promega; at 4 degree Celsius protected from light) was added and luminescence read by a ViewLux (Perkin Elmer) at 5 second exposure/plate. Data were normalized to the uninhibited and AC100 inhibition (no enzyme). To monitor activation, the first column contained a titration of the activator, NCGC00031955-01 (16-point 1:2 dilutions in duplicate starting at 57 uM) and the first 16 rows of column 4 contained 57 uM of NCGC00031955-01.
On the % scale 0 is the no-effect control and ±100 the full control effect; potency means the concentration at half of the fitted maximal effect.

Row | Structure (SMILES) | activation | Potency
1 | O=c1c2ccccc2nc(-c2ccco2)n1-c1ccc(Br)cn1 | 6.38% | –
2 | CN(C)C(=O)Oc1ccc(NC(=O)N2CCOCC2)cc1 | 1.13% | –
3 | CCCCn1c(=O)c(C(=O)Nc2ccccc2Cl)c(O)c2ccccc21 | 0.939% | –
4 | Cc1nc2ccccc2c(=O)n1-c1ccc(Cl)cc1Cl | -0.0497% [at 11.5 µM, 0% is enzyme alone, no compound] | –
5 | O=c1c2ccccc2nc(/C=C/c2ccco2)n1-c1ccccc1O | – | 3.98 µM (active)
